# Laboratory results as given in PubChem BioAssay (NCI).
# About 83,000 compounds went through this panel and 20% of them were active in at least one assay; those are over-represented in the sample as a whole.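 Assay: single dose, 48 h. Readout: percent growth (0 = no net growth; negative = cell death). Active: <10.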 Values without a mark were called inactive. Active and inactive are the calls of the source.
# Experiments:
# Assay in all cases: NCI-60 one-dose screen, 48 h (100 = growth as untreated, 0 = no growth, -100 = all killed)
# Conditions in all cases: 10 µM unless noted
# HCT-15 colon = test system: HCT-15 colon
# HT29 colon = test system: HT29 colon
# SNB-75 CNS = test system: SNB-75 CNS
# SNB-19 CNS = test system: SNB-19 CNS
# U251 CNS = test system: U251 CNS
# PC-3 prostate = test system: PC-3 prostate
# SK-MEL-5 melanoma = test system: SK-MEL-5 melanoma
# UACC-62 melanoma = test system: UACC-62 melanoma
# LOX IMVI melanoma = test system: LOX IMVI melanoma
# SK-MEL-28 melanoma = test system: SK-MEL-28 melanoma
Structure (SMILES),growth (HCT-15 colon),growth (HT29 colon),growth (SNB-75 CNS),growth (SNB-19 CNS),growth (U251 CNS),growth (PC-3 prostate),growth (SK-MEL-5 melanoma),growth (UACC-62 melanoma),growth (LOX IMVI melanoma),growth (SK-MEL-28 melanoma)
Cn1c(O)c(C(/C=C/c2ccccc2)=Nc2ccccc2N)c(=O)n(C)c1=O,91.5%,72.1%,90.7%,101%,101%,77.7%,75.4%,76.1%,90.3%,120%
O=C(/C=C\c1ccco1)/C=C/c1ccco1,105%,108%,94.5%,105%,104%,95.6%,101%,100%,96.8%,110%
Cc1c2ccccc2nc2c1ccc1cccnc12,81.4%,70.9%,71.1%,88.8%,84.7%,65.1%,53%,94.6%,105%,113%
N#Cc1nc2c(S(=O)(=O)c3ccccc3)c(N)n(Cc3cccnc3)c2nc1C#N,101%,104%,57.4%,75.9%,75.5%,67%,93.6%,85.6%,88.3%,89.3%
CCN(CC)S(=O)(=O)c1ccc(S(=O)(=O)N2CCC[C@@H](C(=O)N3CCN(C(=O)OC(C)(C)C)CC3)C2)cc1,91.8%,91.5%,48.7%,68.8%,81.6%,77.5%,18.2%,62.4%,58%,97.6%
COC(=O)c1c2c(c(C)[n+]([O-])c1C)C(=O)C=CC2=O,-64.8% (active),0.769% (active),-49.1% (active),-23.8% (active),-40.8% (active),3.6% (active),-98.5% (active),-72.8% (active),-86% (active),-82.9% (active)
CCCCCCC(CCCC)COC(=O)c1ccc(Cl)cc1 (stereo not given),107%,121%,95%,109%,113%,96.5%,96.5%,98.7%,103%,112%
CCOC(=O)n1cc(-c2nonc2-c2cn(C)c3ccccc23)c2ccccc21,31.2%,12.8%,16.3%,35.3%,26.7%,48.1%,46.3%,30.6%,41.7%,57.4%
COc1cc2c3c(c1O)-c1ccccc1[C@@H]1OC(=O)N(CC2)[C@H]31,100%,106%,90.5%,104%,94.8%,70.7%,96.1%,90.1%,99.1%,118%
Cn1cc(-c2nn3cc(-c4ccccc4)nc3s2)c2ccccc21,44.7%,44.5%,39.8%,73.4%,77.9%,75.9%,65.5%,54%,79.4%,71.1%
Cn1ccnc1C(=O)/C=C/c1ccc(C(=O)Nc2ccc(F)cc2)cc1,0.589% (active),9.78% (active),33%,24.4%,1.92% (active),22.2%,8.1% (active),35.6%,-59.7% (active),60.9%
O=C(CSc1nnc2sc(Nc3cccc(Cl)c3)nn12)c1ccc(F)cc1,92.3%,90.5%,104%,95.5%,97.9%,85%,98.5%,82.7%,91.7%,104%
Cc1nn(-c2ccccc2)c(N2CCCCC2)c1/C=N/NC(=O)Cn1c(=O)sc2ccccc21,61.3%,57.3%,75%,70.9%,73.4%,61.7%,73.7%,64.3%,60.3%,114%
C=C(C)[C@@H]1CC[C@]2(CO)CC[C@]3(C)[C@H](CC[C@@H]4[C@@]5(C)CCC(NCCc6ccc(O)cc6)C(C)(C)[C@@H]5CC[C@]43C)[C@@H]12 (stereo not given in full),-92.8% (active),-87.9% (active),-86.7% (active),-82.1% (active),-94.2% (active),-84.2% (active),-95.4% (active),-89.3% (active),-96.8% (active),-88.8% (active)
COc1ccc(/C=C/C(=O)c2ccc(Nc3nc(Nc4ccc(F)cc4)nc(Nc4ccc(Cl)cc4)n3)cc2)cc1,100%,94.1%,95.6%,115%,111%,81.4%,83.6%,105%,102%,110%
CCCCCCCCn1ccc2cc(NC(=O)Cn3cc(CN4CCC(C)CC4)nn3)ccc21,-32.2% (active),-66.9% (active),79.1%,-34.8% (active),-57.6% (active),43%,-23% (active),-77.8% (active),-85.3% (active),-86.9% (active)
Cc1ccc2[nH]c(=O)c3c(c2c1)OC(N)=C(C#N)C31C(=O)c2cccc3cccc1c23 (stereo not given),105%,95.6%,84.4%,97.1%,95.2%,89.3%,94.3%,88.9%,93.5%,98.7%
COc1ccc(Nc2ncc(C(N)=O)c(NCCCNC(=O)C3CCC3)n2)cc1,82.1%,70.7%,49.7%,75.5%,56.3%,62.8%,88.3%,77.8%,73.1%,94.2%
NC(=O)c1c(NC(=O)c2ccc(Cl)cc2)sc2c1CCC(=O)C2,63.5%,62.5%,45.4%,71.1%,24%,15.5%,99.1%,61.9%,56.5%,99.2%
COc1cc(Nc2ncccc2NC(=O)c2cn(Cc3cccc(Oc4ccccc4)c3)nn2)cc(OC)c1,68.7%,88.8%,79.9%,79.6%,80.2%,66.5%,60%,65.5%,75.1%,83.3%
CN(C)c1ccc(/C=C/C(=O)c2ccccc2)cc1,62.1%,62.5%,100%,90.4%,69.3%,71.6%,89.3%,93.1%,78.3%,96.8%
CCOC(=O)CSc1nc2sc3c(c2c(=O)n1-c1ccc([N+](=O)[O-])cc1)CCCCC3,85.1%,78.6%,11%,78.8%,53.5%,73.2%,88.7%,74.9%,79.6%,84.1%
CCOC(=O)c1c(C)nn(CC(O)c2ccccc2)c1NC(=O)Nc1cccc(F)c1 (stereo not given),85.2%,96%,77.3%,94.8%,93.4%,76.8%,94.7%,77.2%,95%,104%
CC(C)CSc1oc(-c2ccccc2)nc1S(=O)(=O)c1ccccc1,93.7%,86.2%,89.3%,102%,84.2%,79.9%,90.7%,66.9%,96.1%,115%
O=c1nc(Nc2nc3ccccc3s2)[nH]c(=O)c2ccccc12,99.2%,108%,76.5%,95.6%,98.6%,105%,99.6%,99%,95.7%,110%
N#CCC1=NC(c2cccs2)=Nc2ccccc2S1,109%,89.5%,94%,87.9%,87.7%,71.1%,93.8%,70.1%,99.1%,88.4%
O=C1Nc2ccc(F)cc2/C1=N/c1nnc(Sc2ccccc2)s1,98.3%,105%,80.2%,105%,91.4%,91.7%,86.7%,88.8%,90.9%,116%
